NR3A LBD binder: NR3A (human) ligand-binding domain modulation | NR3A LBD differential scanning fluorimetry, Tm shift; 0% = protein alone, 100% = glycine-bound protein | Tm shift relative to glycine control, % at 25 µM | 340,000 tested, 2.5% active | AID 1259313;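 active = melting temperature shift of at least 10% of the positive control shift, at one fixed dose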
ADAM10 inh: inhibitors of human ADAM10. inhibition, % at 7 µM. 370,000 tested, 0.62% active. recombinant ADAM10, EDANS/DABCYL FRET peptide cleavage, 3 h. AID 720582. O14672;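 active = inhibition above a per-campaign cutoff equal to the mean of compounds falling between control-based bounds plus 3 SD, cut at about 20% in these data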;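 also: 0% = DMSO wells while the 100% control is not disclosed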
Target sequence (O14672 214-748 limits assumed): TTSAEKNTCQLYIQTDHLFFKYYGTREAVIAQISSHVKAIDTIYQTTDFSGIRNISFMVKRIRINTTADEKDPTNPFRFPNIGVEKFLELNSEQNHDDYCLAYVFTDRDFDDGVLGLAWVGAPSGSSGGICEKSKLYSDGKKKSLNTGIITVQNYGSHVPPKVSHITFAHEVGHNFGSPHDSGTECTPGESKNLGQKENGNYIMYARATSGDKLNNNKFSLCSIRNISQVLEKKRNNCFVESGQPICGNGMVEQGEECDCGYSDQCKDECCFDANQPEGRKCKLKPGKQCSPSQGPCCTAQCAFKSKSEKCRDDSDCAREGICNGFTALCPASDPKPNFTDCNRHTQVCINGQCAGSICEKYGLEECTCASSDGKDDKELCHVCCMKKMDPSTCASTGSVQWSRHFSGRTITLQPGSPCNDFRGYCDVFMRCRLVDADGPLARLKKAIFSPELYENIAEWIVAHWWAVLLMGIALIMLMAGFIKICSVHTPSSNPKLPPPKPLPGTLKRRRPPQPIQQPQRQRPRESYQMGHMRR
FAS-TE inh: inhibitors of human fatty acid synthase thioesterase domain; P49327; recombinant FAS-TE, OMFH fluorogenic substrate, fluorescence endpoint; inhibition, % at 15 µM; 360,000 tested, 0.67% active; AID 602261;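 active = compounds whose normalised, plate-corrected inhibition of enzyme fluorescence in the single-dose primary screen is 50% or more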;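 also: 0% = DMSO with enzyme and 100% = substrate without enzyme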
ADAM17 inh: ADAM17 inhibition, QFRET primary screen; P78536; recombinant ADAM17, EDANS/DABCYL FRET peptide cleavage; inhibition, % at 6.95 µM; 370,000 tested, 0.83% active; AID 720648;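 active = inhibition above the mean of compounds lying between control limits plus 3 SD, set per campaign, cut at about 8.5% in these data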;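 also: 0% = DMSO-only wells as the low control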
HGIII-sPLA2 inh: Inhibits HGIII-sPLA2 liposome hydrolysis, primary screen | Q9NZ20 | inhibition, % at 12.2 µM | 370,000 tested, 0.56% active | QFRET BODIPY PC-A2 liposome hydrolysis, fluorescence;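 active = inhibition above mean plus 3 SD of compounds lying within the high and low control bounds, cut at about 19% in these data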;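 also: 0% = median of test compound wells and 100% = no enzyme DMSO wells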
FAS-TE conf: confirmation of human fatty acid synthase thioesterase inhibitors; shares compounds with FAS-TE inh; recombinant FAS-TE, OMFH fluorogenic substrate, fluorescence; 2,300 tested, 45% active; inhibition, % at 15 µM;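 active = compounds inhibiting the enzyme by at least 50% at 15 µM in any one of the replicates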;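 also: 0% = enzyme with DMSO only and 100% = wells lacking enzyme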
An asterisk follows results filed as active. Rows were chosen to be rich in hits. Some 4.3% of all compounds tested hit in one or more screens of this group.

Results for CNc1nc(Cl)nc(NC(C)(C)C)n1 ?
NR3A LBD binder: 2; ADAM10 inh: -5; FAS-TE inh: -5; ADAM17 inh: -7; HGIII-sPLA2 inh: 1

How did Cc1cccc(C(=O)Nc2c(-c3ccc(C(F)(F)F)cc3)nc3ncccn23)c1 do in these assays?
ADAM10 inh: -21; ADAM17 inh: -5; HGIII-sPLA2 inh: 3

Results for C[C@@]12C(=O)Nc3ccc(F)cc3C(=O)N1[C@H]1c3cc(Cl)ccc3OC[C@@H]1[C@@H]2c1ccccc1 ?
NR3A LBD binder: -3; ADAM10 inh: 1; FAS-TE inh: 85*; ADAM17 inh: 2; HGIII-sPLA2 inh: 0; FAS-TE conf: 35

Results for O=C(NNc1c(Cl)cc(Cl)cc1Cl)c1cccc([N+](=O)[O-])c1 ?
NR3A LBD binder: -18; ADAM10 inh: 0; FAS-TE inh: 55*; ADAM17 inh: -1; HGIII-sPLA2 inh: 1; FAS-TE conf: 58*

Results for CCOC(=O)/C=c1\s/c(=C(\C#N)C(=O)NC)n(-c2ccccc2)c1=O ?
NR3A LBD binder: 4; ADAM10 inh: -5; FAS-TE inh: -5; ADAM17 inh: -2; HGIII-sPLA2 inh: 7

What do the screens show for `Cn1c(=O)cc(SCC(=O)NCCC2=CCCCC2)c2cc(Cl)ccc21`?
NR3A LBD binder: -5; ADAM10 inh: -2; FAS-TE inh: 69*; ADAM17 inh: -3; HGIII-sPLA2 inh: -3; FAS-TE conf: 30

How did CC(C)(C)c1ccc(CSc2ccc(S(=O)(=O)N3CCOCC3)cn2)cc1 do in these assays?
NR3A LBD binder: 4; ADAM10 inh: 5; FAS-TE inh: 82*; ADAM17 inh: -1; HGIII-sPLA2 inh: -9; FAS-TE conf: 74*

Results for Cc1ccc2nc(-c3cccc(N)c3)[nH]c2c1 ?
NR3A LBD binder: -5; ADAM10 inh: inactive; FAS-TE inh: -11; ADAM17 inh: -158; HGIII-sPLA2 inh: 7

Results for COc1cc(/C=N/Nc2cccc3cccnc23)cc(OC)c1O ?
NR3A LBD binder: -10; ADAM10 inh: -9; FAS-TE inh: 7; ADAM17 inh: -2; HGIII-sPLA2 inh: 3

What do the screens show for `O=C(N/N=C/c1cc([N+](=O)[O-])cc([N+](=O)[O-])c1O)/C(=C\c1cccs1)NC(=O)c1ccccc1`?
NR3A LBD binder: 6; ADAM10 inh: 9; FAS-TE inh: 75*; ADAM17 inh: 2; HGIII-sPLA2 inh: -7; FAS-TE conf: 74*

What do the screens show for `CC(C)(C)S(=O)N1Cc2cc(C(=O)NCc3ccc4c(c3)OCO4)nc(-c3cccc(-c4cc5ccccc5o4)c3)c2[C@@H]1CCO` (some centres not stated)?
ADAM10 inh: -2; FAS-TE inh: -4; ADAM17 inh: 3; HGIII-sPLA2 inh: -4

How did COc1cccc(NC(=O)CN(C)CC(=O)Nc2cccc(C(F)(F)F)c2)c1 do in these assays?
NR3A LBD binder: -12; ADAM10 inh: 5; FAS-TE inh: 14; ADAM17 inh: -3; HGIII-sPLA2 inh: -8

How did O=S(=O)(c1ccccc1)N1CCn2c(nc3ccccc32)C1 do in these assays?
NR3A LBD binder: -5; ADAM10 inh: -5; FAS-TE inh: -7; ADAM17 inh: 0; HGIII-sPLA2 inh: 12

Results for Cc1ccc2c(C)nc(/N=C(\N)NC(=O)N3c4ccccc4Sc4ccccc43)nc2c1 ?
NR3A LBD binder: 0; ADAM10 inh: -13; FAS-TE inh: 64*; ADAM17 inh: -5; HGIII-sPLA2 inh: 7; FAS-TE conf: 4

Results for O=C(CSc1nc2ccccc2c(=O)n1-c1ccc(F)cc1)Nc1cc(S(=O)(=O)N2CCOCC2)ccc1Cl ?
NR3A LBD binder: 0; ADAM10 inh: 7; FAS-TE inh: 78*; ADAM17 inh: 3; HGIII-sPLA2 inh: -5; FAS-TE conf: 21

What do the screens show for `Cc1ccc(C)c(N2CCN(C(=O)C3CCN(c4nnc(N5CCCC5=O)s4)CC3)CC2)c1`?
NR3A LBD binder: 2; ADAM10 inh: -1; FAS-TE inh: -2; ADAM17 inh: 3; HGIII-sPLA2 inh: -10

Screens deposited in PubChem BioAssay by several laboratories.
